# Of roughly 8,800 targets only a part is listed; those with a hit were picked by preference. About 0.5% of all pairs of compound and target were hits. Values without a mark were called inactive.
# How the values were obtained:
# Test in all cases: log2 fold change, soluble protein after heating vs DMSO (PISA); higher = thermal stabilisation; K562 lysate, 10 uM; active = over 0.2 and 3.5 SD of the protein, either way, in both replicates (recomputed)
# lapatinib = compound: CS(=O)(=O)CCNCc1ccc(-c2ccc3ncnc(Nc4ccc(OCc5cccc(F)c5)c(Cl)c4)c3c2)o1 [lapatinib]
# Procedure, shortened: (§1)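 Quantification was by TMTpro 16plex LC-MS/MS with equalised channel sums, applied to the supernatant after 21,000xg for 90 min. Samples were crude K562 extract at 1 mg/mL protein in PBS pH 7.4 with 1 mM MgCl2, treated with 10 μM compound for 30 min, heated for 3 min across 48°C-58°C, pooled and brought to 0.5% NP-40 at 4°C. Values are log-two fold changes in thermal stability relative to solvent controls, from duplicates.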
# pictilisib = compound: CS(=O)(=O)N1CCN(Cc2cc3nc(-c4cccc5[nH]ncc45)nc(N4CCOCC4)c3s2)CC1 [pictilisib]
# Procedure, shortened: as §1
# crizotinib = compound: C[C@@H](Oc1cc(-c2cnn(C3CCNCC3)c2)cnc1N)c1c(Cl)ccc(F)c1Cl [crizotinib]
# Procedure, shortened: as §1
# [1] = compound: C[C@H](C1=CC=C(C=C1)C(=O)NC2=C3C=CNC3=NC=C2)N
# Procedure, shortened: as §1
# duvelisib = compound: C[C@H](Nc1ncnc2nc[nH]c12)c1cc2cccc(Cl)c2c(=O)n1-c1ccccc1 [duvelisib]
# Procedure, shortened: as §1
# gandotinib = compound: Cc1cc(Nc2cc(CN3CCOCC3)c3nc(C)c(Cc4ccc(Cl)cc4F)n3n2)n[nH]1 [gandotinib]
# Procedure, shortened: as §1
# tozasertib = compound: Cc1cc(Nc2cc(N3CCN(C)CC3)nc(Sc3ccc(NC(=O)C4CC4)cc3)n2)n[nH]1 [tozasertib]
# Procedure, shortened: as §1
# doramapimod = compound: Cc1ccc(-n2nc(C(C)(C)C)cc2NC(=O)Nc2ccc(OCCN3CCOCC3)c3ccccc23)cc1 [doramapimod]
# Procedure, shortened: as §1
# bafetinib = compound: Cc1ccc(NC(=O)c2ccc(CN3CC[C@H](N(C)C)C3)c(C(F)(F)F)c2)cc1Nc1nccc(-c2cncnc2)n1 [bafetinib]
# Procedure, shortened: as §1
# [2] = compound: Cc1cccc(CC(=O)N2CCc3c2ccc(-c2cn(C)c4ncnc(N)c24)c3F)n1
# Procedure, shortened: as §1
# nilotinib = compound: Cc1cn(-c2cc(NC(=O)c3ccc(C)c(Nc4nccc(-c5cccnc5)n4)c3)cc(C(F)(F)F)c2)cn1 [nilotinib]
# Procedure, shortened: as §1
# [3] = compound: Cc1nc(Nc2n[nH]c3c2CN(C(=O)N[C@H](CN(C)C)c2ccccc2)C3(C)C)c2sccc2n1
# Procedure, shortened: as §1
# dasatinib = compound: Cc1nc(Nc2ncc(C(=O)Nc3c(C)cccc3Cl)s2)cc(N2CCN(CCO)CC2)n1 [dasatinib]
# Procedure, shortened: as §1
# [4] = compound: Cc1ncc(-c2ccnc(Nc3ccc(S(C)(=O)=O)cc3)n2)n1C(C)C
# Procedure, shortened: as §1
# [5] = compound: Cn1cc(-c2ccc3c(c2)CCN3C(=O)Cc2cccc(C(F)(F)F)c2)c2c(N)ncnc21
# Procedure, shortened: as §1
# quisinostat = compound: Cn1cc(CNCC2CCN(c3ncc(C(=O)NO)cn3)CC2)c2ccccc21 [quisinostat]
# Procedure, shortened: as §1
# tipifarnib = compound: Cn1cncc1[C@@](N)(c1ccc(Cl)cc1)c1ccc2c(c1)c(-c1cccc(Cl)c1)cc(=O)n2C [tipifarnib]
# Procedure, shortened: as §1
# [6] = compound: NC(=O)Nc1cc(-c2cccc(F)c2)sc1C(=O)N[C@H]1CCCNC1
# Procedure, shortened: as §1
# [7] = compound: NC(=O)c1cnc(N[C@@H]2CCCC[C@@H]2N)nc1Nc1cccc(-n2nccn2)c1
# Procedure, shortened: as §1
# [8] = compound: NC1(c2ccc(-c3nc4ccn5c(=O)[nH]nc5c4cc3-c3ccccc3)cc2)CCC1
# Procedure, shortened: as §1
# UniProt Q13155, sequence (Q13155 whole entry, looked up): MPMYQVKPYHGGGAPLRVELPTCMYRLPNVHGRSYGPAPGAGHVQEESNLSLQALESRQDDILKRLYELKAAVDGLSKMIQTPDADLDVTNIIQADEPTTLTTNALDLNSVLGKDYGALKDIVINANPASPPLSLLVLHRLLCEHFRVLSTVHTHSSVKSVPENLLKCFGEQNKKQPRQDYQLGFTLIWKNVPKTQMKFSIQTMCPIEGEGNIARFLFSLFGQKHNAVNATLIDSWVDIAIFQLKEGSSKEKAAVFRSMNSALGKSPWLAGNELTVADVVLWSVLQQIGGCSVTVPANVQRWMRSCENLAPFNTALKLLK
# UniProt O14617, sequence (O14617 whole entry, looked up): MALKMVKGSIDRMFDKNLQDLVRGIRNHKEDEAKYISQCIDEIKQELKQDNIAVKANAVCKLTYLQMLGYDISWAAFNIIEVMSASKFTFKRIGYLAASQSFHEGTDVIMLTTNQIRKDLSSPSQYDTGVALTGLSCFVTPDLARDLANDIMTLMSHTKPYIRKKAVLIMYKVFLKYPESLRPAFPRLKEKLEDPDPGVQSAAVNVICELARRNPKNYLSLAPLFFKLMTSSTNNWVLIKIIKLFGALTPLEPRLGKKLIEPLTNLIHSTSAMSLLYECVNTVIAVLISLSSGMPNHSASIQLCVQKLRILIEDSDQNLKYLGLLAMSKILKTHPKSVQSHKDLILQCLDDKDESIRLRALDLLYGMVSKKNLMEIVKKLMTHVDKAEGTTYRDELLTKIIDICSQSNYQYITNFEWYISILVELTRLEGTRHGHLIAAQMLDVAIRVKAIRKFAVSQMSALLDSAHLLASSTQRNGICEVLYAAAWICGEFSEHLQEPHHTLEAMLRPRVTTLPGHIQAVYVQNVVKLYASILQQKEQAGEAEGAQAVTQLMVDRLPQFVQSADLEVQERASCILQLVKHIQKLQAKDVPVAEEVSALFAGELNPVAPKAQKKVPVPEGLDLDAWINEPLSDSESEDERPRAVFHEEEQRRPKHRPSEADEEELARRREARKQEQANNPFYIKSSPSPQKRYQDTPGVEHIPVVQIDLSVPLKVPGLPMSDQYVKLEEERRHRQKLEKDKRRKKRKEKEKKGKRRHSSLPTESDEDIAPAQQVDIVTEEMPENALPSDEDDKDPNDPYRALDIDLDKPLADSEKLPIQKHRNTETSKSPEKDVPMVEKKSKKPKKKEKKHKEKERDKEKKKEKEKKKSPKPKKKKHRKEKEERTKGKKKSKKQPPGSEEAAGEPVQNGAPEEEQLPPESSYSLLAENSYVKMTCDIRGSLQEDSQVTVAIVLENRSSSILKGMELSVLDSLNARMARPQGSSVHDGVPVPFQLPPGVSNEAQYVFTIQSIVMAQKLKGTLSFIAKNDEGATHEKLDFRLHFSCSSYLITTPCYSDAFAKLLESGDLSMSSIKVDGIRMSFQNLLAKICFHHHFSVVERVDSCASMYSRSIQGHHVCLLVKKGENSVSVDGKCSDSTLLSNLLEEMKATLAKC
# UniProt Q9BVK2, sequence (Q9BVK2 whole entry, looked up): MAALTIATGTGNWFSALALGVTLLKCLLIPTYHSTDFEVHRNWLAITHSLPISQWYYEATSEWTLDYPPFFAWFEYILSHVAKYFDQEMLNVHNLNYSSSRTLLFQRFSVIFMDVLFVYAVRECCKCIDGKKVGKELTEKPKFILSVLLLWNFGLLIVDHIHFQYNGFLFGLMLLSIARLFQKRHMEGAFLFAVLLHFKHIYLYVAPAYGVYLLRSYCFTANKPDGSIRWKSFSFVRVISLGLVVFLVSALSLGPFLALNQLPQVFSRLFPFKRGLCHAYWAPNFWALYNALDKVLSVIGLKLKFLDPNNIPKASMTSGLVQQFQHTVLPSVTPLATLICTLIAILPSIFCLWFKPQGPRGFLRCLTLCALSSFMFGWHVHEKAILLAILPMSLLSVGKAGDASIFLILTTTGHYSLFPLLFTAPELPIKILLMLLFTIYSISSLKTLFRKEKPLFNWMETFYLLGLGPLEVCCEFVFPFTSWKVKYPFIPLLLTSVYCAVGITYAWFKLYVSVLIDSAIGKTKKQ
# UniProt O60488, sequence (O60488 whole entry, looked up): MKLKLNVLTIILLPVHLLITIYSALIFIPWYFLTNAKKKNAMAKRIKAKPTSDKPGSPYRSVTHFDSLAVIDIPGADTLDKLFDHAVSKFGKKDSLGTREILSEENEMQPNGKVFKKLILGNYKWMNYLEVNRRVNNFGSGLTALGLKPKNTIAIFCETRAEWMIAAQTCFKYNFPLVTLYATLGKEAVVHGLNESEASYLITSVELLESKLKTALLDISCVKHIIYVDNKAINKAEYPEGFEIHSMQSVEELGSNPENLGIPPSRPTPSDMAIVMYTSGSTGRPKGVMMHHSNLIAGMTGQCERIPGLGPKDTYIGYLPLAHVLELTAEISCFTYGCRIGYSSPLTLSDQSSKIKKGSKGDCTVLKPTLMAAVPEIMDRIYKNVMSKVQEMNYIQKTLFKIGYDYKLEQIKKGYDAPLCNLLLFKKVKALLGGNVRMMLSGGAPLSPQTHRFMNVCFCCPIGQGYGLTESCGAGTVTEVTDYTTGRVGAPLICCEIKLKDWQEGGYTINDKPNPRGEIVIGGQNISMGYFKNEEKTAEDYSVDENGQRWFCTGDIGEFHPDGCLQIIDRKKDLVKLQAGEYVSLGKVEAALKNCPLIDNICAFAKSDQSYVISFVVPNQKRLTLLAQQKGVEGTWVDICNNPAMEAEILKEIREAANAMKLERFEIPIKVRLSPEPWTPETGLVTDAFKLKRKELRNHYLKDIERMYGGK
# UniProt Q8IZP0, sequence (Q8IZP0 whole entry, looked up): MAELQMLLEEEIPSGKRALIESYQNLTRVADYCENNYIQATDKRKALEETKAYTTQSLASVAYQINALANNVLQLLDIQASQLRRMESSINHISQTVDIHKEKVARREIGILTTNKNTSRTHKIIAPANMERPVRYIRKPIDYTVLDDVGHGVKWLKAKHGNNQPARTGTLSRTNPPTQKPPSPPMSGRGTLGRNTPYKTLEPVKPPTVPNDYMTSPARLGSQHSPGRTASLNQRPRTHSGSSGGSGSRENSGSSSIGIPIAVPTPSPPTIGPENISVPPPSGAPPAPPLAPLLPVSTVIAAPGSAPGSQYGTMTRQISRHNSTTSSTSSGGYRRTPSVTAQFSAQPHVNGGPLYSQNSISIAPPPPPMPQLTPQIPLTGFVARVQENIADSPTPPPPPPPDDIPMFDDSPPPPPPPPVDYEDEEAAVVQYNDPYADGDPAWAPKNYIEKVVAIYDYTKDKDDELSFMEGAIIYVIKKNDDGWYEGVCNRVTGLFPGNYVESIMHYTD
# UniProt Q9BQI0, sequence (Q9BQI0 whole entry, looked up): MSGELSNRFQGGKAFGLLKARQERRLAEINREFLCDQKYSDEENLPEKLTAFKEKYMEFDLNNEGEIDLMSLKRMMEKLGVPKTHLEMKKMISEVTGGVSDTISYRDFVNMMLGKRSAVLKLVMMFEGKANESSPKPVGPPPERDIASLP
# UniProt Q5JTZ9, sequence (Q5JTZ9 whole entry, looked up): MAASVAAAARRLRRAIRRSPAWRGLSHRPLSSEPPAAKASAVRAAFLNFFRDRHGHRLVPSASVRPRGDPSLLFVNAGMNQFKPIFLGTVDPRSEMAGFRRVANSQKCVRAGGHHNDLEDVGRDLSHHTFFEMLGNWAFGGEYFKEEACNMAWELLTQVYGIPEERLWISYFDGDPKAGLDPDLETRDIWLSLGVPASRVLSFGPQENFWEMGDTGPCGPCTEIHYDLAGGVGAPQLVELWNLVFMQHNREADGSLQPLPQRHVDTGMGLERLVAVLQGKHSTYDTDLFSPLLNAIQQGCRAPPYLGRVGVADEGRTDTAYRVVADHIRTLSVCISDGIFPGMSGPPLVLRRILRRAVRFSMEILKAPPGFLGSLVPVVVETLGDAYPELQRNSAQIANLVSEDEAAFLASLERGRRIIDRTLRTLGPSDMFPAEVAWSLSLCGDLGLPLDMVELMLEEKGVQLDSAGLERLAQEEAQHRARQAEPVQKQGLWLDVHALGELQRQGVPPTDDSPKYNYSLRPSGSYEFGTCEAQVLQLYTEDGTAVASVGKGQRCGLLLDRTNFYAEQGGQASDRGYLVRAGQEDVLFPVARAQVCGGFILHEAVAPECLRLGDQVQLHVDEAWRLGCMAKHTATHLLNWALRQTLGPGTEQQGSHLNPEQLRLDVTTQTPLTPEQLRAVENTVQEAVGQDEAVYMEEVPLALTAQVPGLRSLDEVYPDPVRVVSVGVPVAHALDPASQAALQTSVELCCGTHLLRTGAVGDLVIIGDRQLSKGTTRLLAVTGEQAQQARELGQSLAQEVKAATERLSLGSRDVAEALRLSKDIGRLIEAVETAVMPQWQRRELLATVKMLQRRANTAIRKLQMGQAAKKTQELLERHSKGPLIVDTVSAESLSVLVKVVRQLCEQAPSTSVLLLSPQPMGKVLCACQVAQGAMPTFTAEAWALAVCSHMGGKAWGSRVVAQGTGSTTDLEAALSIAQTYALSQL
# UniProt O00116, sequence (O00116 whole entry, looked up): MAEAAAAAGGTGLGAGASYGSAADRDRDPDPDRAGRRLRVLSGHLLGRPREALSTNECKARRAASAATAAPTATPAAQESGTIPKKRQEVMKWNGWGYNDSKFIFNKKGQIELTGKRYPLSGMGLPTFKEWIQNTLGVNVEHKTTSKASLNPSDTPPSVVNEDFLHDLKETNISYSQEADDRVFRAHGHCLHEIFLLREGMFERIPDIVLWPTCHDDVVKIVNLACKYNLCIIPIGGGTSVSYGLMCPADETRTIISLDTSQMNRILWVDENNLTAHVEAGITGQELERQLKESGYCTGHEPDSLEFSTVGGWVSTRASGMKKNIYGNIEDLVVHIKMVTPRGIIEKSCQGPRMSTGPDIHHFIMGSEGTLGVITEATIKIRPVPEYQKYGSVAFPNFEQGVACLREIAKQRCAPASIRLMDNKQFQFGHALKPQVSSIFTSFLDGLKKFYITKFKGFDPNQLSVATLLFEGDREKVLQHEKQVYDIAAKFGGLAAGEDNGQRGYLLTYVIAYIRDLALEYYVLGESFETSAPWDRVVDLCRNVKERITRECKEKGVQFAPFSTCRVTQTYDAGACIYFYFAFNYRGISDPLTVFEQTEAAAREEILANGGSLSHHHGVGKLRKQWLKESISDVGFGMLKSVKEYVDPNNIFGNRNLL
Target,log2 fold change (lapatinib),log2 fold change (pictilisib),log2 fold change (crizotinib),log2 fold change [1],log2 fold change (duvelisib),log2 fold change (gandotinib),log2 fold change (tozasertib),log2 fold change (doramapimod),log2 fold change (bafetinib),log2 fold change [2],log2 fold change (nilotinib),log2 fold change [3],log2 fold change (dasatinib),log2 fold change [4],log2 fold change [5],log2 fold change (quisinostat),log2 fold change (tipifarnib),log2 fold change [6],log2 fold change [7],log2 fold change [8]
ADAR isoform 4 (UniProt P55265),0.023,-0.135,0,0.01,0.016,-0.038,0.016,0.069,-0.16,0.028,0.006,0.012,-0.026,-0.027,0.009,-0.114,-0.009,0.015,-0.009,0.029
APEX1 (UniProt P27695),0.022,0.039,-0.01,0.352 (active),-0.025,-0.042,-0.029,-0.045,0.106,-0.067,0.045,-0.037,0.002,-0.027,0.018,0.016,0.001,0.021,-0.011,-0.008
AIF1L (UniProt Q9BQI0),0.047,0.046,0.039,0.069,-0.075,-0.171,-0.105,-0.037,-0.122,0.101,-0.263,-0.176,0.118,0.142,-0.058,-0.075,0.123,-0.112,-0.012,0.016
ALG8 (UniProt Q9BVK2),-0.043,-0.043,0.017,-0.211,-0.013,0,0.116,-0.06,-0.08,0.087,-0.007,-0.008,-0.051,-0.077,0.02,0.019,-0.165,0.043,-0.025,-0.006
ALDH1L2 (UniProt Q3SY69),0.029,-0.01,-0.032,-0.066,0.003,0.039,0.032,0.005,-0.029,0.083,-0.013,0.01,-0.021,0.012,0.046,-0.027,0.012,0.026,0.05,-0.042
ACSL4 (UniProt O60488),0.008,0.028,-0.042,-0.016,0.026,-0.065,0.002,0.025,-0.093,-0.003,-0.011,0.008,0.004,0.018,0.02,-0.018,-0.051,0.029,-0.032,-0.074
APOBEC3C (UniProt Q9NRW3),0.011,0.033,-0.09,-0.058,0.021,0.066,-0.055,0.1,-0.023,0.153,0.082,-0.014,-0.005,0,0.042,-0.144,-0.024,-0.067,-0.001,0.028
ACOX1 isoform 2 (UniProt Q15067),-0.003,-0.003,-0.004,-0.112,-0.012,0.167,0.043,0.024,-0.01,0.054,0.104,0.005,0.065,-0.011,0.019,0,-0.042,-0.018,-0.039,0
AGPS (UniProt O00116),-0.017,-0.049,-0.02,-0.033,-0.011,0.019,0.015,0.025,0.002,0.083,-0.014,-0.021,-0.033,0.05,0.008,0.064,-0.015,0.014,0.004,0.003
AARS2 (UniProt Q5JTZ9),0.007,0.01,-0.046,0.072,0.012,-0.121,0.039,0.034,-0.041,0.019,-0.046,0.021,-0.018,-0.013,0.062,-0.046,0.023,0.053,0.016,-0.05
ABCF2 isoform 2 (UniProt Q9UG63),-0.038,-0.005,-0.011,-0.001,0.021,-0.097,0.057,-0.002,-0.025,-0.024,0.001,-0.001,-0.036,-0.024,0.005,-0.022,0.002,0.042,-0.002,-0.023
ABI1 isoform 9 (UniProt Q8IZP0),0.011,-0.048,-0.006,-0.26 (active),0.01,0.13,0.008,-0.015,0.08,0.163,-0.006,-0.004,-0.001,-0.02,-0.016,0.003,-0.01,-0.023,0.003,0.032
ARAP1 (UniProt Q96P48),-0.022,-0.046,-0.065,-0.03,-0.002,0.014,-0.005,0.063,-0.016,0.034,-0.009,-0.029,-0.036,-0.032,0.013,-0.072,-0.041,0.029,0.006,0.003
AIMP2 (UniProt Q13155),-0.006,0.015,-0.047,0.05,-0.018,-0.12,0.041,0.029,-0.03,-0.032,0.015,-0.015,-0.048,-0.002,-0.007,-0.009,-0.003,0.045,-0.012,-0.007
AP4B1 (UniProt Q9Y6B7),0.064,-0.142,0.025,-0.106,-0.058,-0.023,-0.011,0.019,-0.079,0.135,0.023,0.011,0.032,-0.013,0.027,0.018,-0.051,0.1,0.028,0.007
AP3D1 isoform 5 (UniProt O14617),0.008,0.01,-0.02,-0.061,0.023,0.05,0.019,0.059,-0.042,0.081,-0.001,0.018,-0.043,0.002,0.003,-0.002,-0.002,0.016,-0.007,0.03
